Compounds with a hit are over-represented: about 19% of the library has one in this group of screens.
DT40 TDP1 CPT = growth inhibition of DT40 Tdp1-/-;hTDP1 cells with camptothecin (screen for TDP1 inhibitors) | chicken DT40 Tdp1-/-;hTDP1 cells + 20 nM CPT, ATP luminescence, 48 h | Potency, µM (highest dose often 46.2 µM), without a hit: top-dose activity change, negative = growth inhibition, usual class: inhibitors | actives 12% (n = 420,000) | AID 686979; note: potency is the fitted concentration of half-maximal effect; % is set by controls: 0 for no effect and ±100 for the full control effect; nearly all actives have a fitted effect of over 55% in size
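Cell growth measured by CellTiter-Glo luminescence after a minimum 48 h, 37 C compound exposure with 20 nM CPT in Tdp1-knockout DT40 cells stably expressing hTDP1, seeded 400/well; qHTS titration format.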
HepG2 tox = kills HepG2 cells in TGF-b inhibitor counter-screen. HepG2 CAGA-GFP viability, ATP luminescence, 18 h. Potency, µM (titrated, usually from 46.1 µM), inactives show at the highest dose activity change, negative = cytotoxicity, hits mostly cytotoxic. actives 0.76% (n = 410,000). AID 588856; note: potency is the fitted concentration of half-maximal effect
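CellTiter-Glo luminescence gave cytotoxicity after 18 hours at 37 degrees C. The cells were HepG2 CAGA-GFP in 1% FBS DMEM, stimulated with 500 pg/mL TGF-beta after compound addition. %Activity was normalised to no-cell wells (complete cell-killing) and DMSO (no toxicity), and curves were fitted and classified.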
S-ASM inh = human S-ASM enzyme inhibition. P17405. placental ASM, HMU-PC fluorogenic substrate, 60 min. Potency, µM (series often up to 57.5 µM), for inactives: top-dose activity change, negative = inhibition, usual class: inhibitors. actives 0.006% (n = 340,000). AID 504937; note: potency is the fitted concentration of half-maximal effect
Target sequence (P17405 47-631 limits assumed): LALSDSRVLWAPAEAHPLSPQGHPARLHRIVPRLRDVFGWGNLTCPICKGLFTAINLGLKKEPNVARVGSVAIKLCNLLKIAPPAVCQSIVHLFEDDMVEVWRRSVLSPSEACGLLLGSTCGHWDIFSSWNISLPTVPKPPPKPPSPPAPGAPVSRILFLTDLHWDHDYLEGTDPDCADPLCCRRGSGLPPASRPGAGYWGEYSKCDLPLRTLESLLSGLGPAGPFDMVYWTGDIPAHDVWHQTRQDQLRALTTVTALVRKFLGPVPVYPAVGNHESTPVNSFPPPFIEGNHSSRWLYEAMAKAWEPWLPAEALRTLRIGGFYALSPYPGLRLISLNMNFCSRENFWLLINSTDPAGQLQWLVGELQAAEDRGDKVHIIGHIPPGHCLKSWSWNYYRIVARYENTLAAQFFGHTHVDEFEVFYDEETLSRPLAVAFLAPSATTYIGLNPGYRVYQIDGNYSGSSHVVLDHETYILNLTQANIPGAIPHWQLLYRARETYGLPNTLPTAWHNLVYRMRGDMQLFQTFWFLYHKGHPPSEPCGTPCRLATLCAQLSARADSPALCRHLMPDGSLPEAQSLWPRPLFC
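HMU-PC0 cleavage (9 uM final) by human placental ASM, 60 min at 37 °C following 10 min compound exposure at RT; stopped at pH 10, fluorescence Ex 386/Em 447 nm.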
IL1B secr inh = inflammasome signaling inhibition, IL-1 beta readout. THP-1 LPS/ATP IL-1B secretion, AlphaLISA, 16 h; active compounds read low. activity change, % at 57.5 µM. actives 4.7% (n = 360,000); in the data active = activity change below about -50%; inconclusive = mostly about -30% to -49%; note: % is set by controls: 0 for no effect and ±100 for the full control effect
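THP-1 cells pretreated 1 hr with compounds (up to 57.5 uM final), then stimulated with LPS (250 ng/mL final) plus ATP (1.25 mM final); secreted IL-1B measured by AlphaLISA after 16 hr, decreased signal indicating inhibition.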
DT40 TDP1 no CPT = qHTS for Inhibitors of human tyrosyl-DNA phosphodiesterase 1 (TDP1): qHTS in cells in absence of CPT; AID 686978, 2013; DT40 Tdp1-/- hTDP1 cells, no CPT, ATP luminescence, 48 h; actives 15% (n = 420,000); Potency, µM (top dose mostly 46.2 µM), for the others: top-dose activity change, negative = growth inhibition, actives largely listed as inhibitors; note: potency is the fitted concentration of half-maximal effect; % is set by controls: 0 for no effect and ±100 for the full control effect; nearly all actives have a fitted effect of over 55% in size
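Seeded 400 DT40-hTDP1 cells/well (vehicle DMSO, no 20 nM CPT); pinned compounds; ≥48 hr at 37 °C; CellTiter-Glo luminescence as viability measure.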
TGFb SMAD3 inh = inhibitors of TGF-b signaling; HepG2 CAGA-GFP TGF-b/SMAD3 reporter, GFP fluorescence, 18 h; TGF-beta stimulated, 500 pg/mL final; Potency, µM (highest dose often 46.1 µM), without a hit: top-dose activity, negative = inhibition, usual class: inhibitors; actives 1.2% (n = 410,000); note: potency is the fitted concentration of half-maximal effect; % is set by controls: 0 for no effect and ±100 for the full control effect; nearly all actives have a fitted effect of over 65% in size
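First, reporter cells (HEPG2 CAGA-GFP) rested 2 h at 37 degrees C. Next, compounds were pinned in and TGF-beta added to 500 pg/mL final. After 18 h, GFP was imaged per cell and summed per well.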
The depositor's hits bear a star; i = inactive; ? = inconclusive; . = no result shown; [ ] = another dose, or the depositor's remark. Unless noted, calls come from the whole dose curve; as a rule, active = well fitted curve in the direction sought with a large enough effect; inconclusive = small, poorly fitted or top-dose-only effect, or another doubt; inactive = no such curve, though single readings can be large; an effect the other way counts as inactive or inconclusive.

SMILES	DT40 TDP1 CPT	HepG2 tox	S-ASM inh	IL1B secr inh	DT40 TDP1 no CPT	TGFb SMAD3 inh
COc1cccc(NC(=O)C2CCCN2S(=O)(=O)c2ccc3c(c2)C(C)(C)C(=O)N3C)c1 (centres undefined)	-18%	-6%	-5%	2	?	0%
Cc1cccc(C(=O)N(Cc2nc(-c3ccc(Cl)cc3)no2)C(C)C)c1	?	-8%	.	.	?	?
C=CCn1c(-c2ccc(C)cc2)nc2ccccc21	15µM*	-20%	1%	-17	21µM*	-30%
COC(=O)CCSCC(=O)Nc1ccc(S(=O)(=O)N2CCOCC2)cc1OC	-5%	-2%	1%	36	28%	0%
Cc1ccc(S(=O)(=O)N2CCC(=O)N([C@H](COCc3ccc(C(F)(F)F)cc3)Cc3ccccc3)CC2)cc1	?	.	.	0	?	.
CCCCCCCCN1C(=O)[C@H](CC(=O)NCc2ccc(C)o2)C[C@@]2(C(=O)OCC)CCC=C12	?	.	.	.	16µM*	.
CN(C)c1ccc(C(CN)c2c[nH]c3ccccc23)cc1 (centres undefined)	18µM*	-46%	-4%	0	21µM*	-25%
CCOc1cc(C(=O)Nc2ccc(-c3cn4cccnc4n3)cc2)cc(OCC)c1OCC	12µM*	-65%	.	.	9.2µM*	?
Cc1ccc(C(C)C)c(OCC(=O)Nc2ccc3c(c2)nc(CCN2CCCCC2)n3C)c1	?	-108%	-17%	-80*	?	?
CC1=C(C(=O)OCC2CCCCC2)C(c2ccc(Cl)cc2Cl)CC(=O)N1 (centres undefined)	?	-12%	.	.	21µM*	-1%
C=C(C)c1cccc(C(C)(C)NC(=O)NC2CCN(Cc3ccccc3)CC2)c1	?	-34%	-1%	-12	18µM*	?
CCC(C)NC(=O)CCSc1nc(-c2ccc(OC)cc2)cc(C(F)(F)F)n1 (centres undefined)	?	-22%	.	.	16µM*	-5%
O=C(CN1C(=O)CCS(=O)(=O)c2ccccc21)Nc1ccccc1F	1%	-2%	0%	13	1%	0%
CCOC(=O)c1cc(CC)sc1N1C(=O)CC(Sc2ccccc2C(=O)O)C1=O (centres undefined)	2.9µM*	-2%	4%	27	4.1µM*	9%
CCCCCC/C=C/c1ccc(OC)c(C2C3C=CCC(C)C3C(=O)N2Cc2ccccc2)c1 (centres undefined)	.	6%	.	.	.	1%
Cn1ncc([N+](=O)[O-])c1C(=O)Nc1ccn(Cc2ccccc2F)n1	-5%	-2%	1%	15	-1%	-6%
CCc1ccc(NC(=O)c2cnn(-c3c(C)cccc3C)c2C2CCNCC2)cc1	?	-26%	.	.	23µM*	5%
COc1ccc(C(=O)c2cn(Cc3ccccc3)c3ccccc3c2=O)cc1OC	21µM*	-43%	.	.	?	?
c1ccc2c(c1)Cc1cc3ccccc3nc1-2	?	7%	-2%	13	21µM*	11%
COc1ccccc1Nc1nnc(SCC(=O)NC2CCCC2)s1	-20%	-2%	-2%	-4	-11%	11%
NCCSc1c(-c2ccc(Cl)cc2)[nH]c2ccccc12	?	-25%	-3%	-65*	?	?
C=CCNC(=O)c1ccc2nc(-c3ccccc3)c(-c3ccccc3)nc2c1	?	-4%	14%	-12	?	-23%
Cc1nnc(SCCCOc2ccccc2)nc1C	18%	1%	-2%	15	0%	-2%
